Results: PubChem BioAssay AID1159580 (chemical genetic matrix, 2015)
The campaign covered roughly 5,500 compounds. About 2,000 (36%) were called active. About 18% were inconclusive and are not listed. This is one part of the list. Unmarked numbers belong to inactive results. Cut-off read from the data, not from the text of the source: active = normalized growth mostly below about 0.91 (no sharp cut-off); inconclusive = no clear call, values can overlap the other calls; inactive = mostly above about 0.92.

Test: chemical genetic growth profiling, strain panel (AID 1159580);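 note: tested at 20 µM; growth read once vehicle control cultures reached saturation at 30 °C; 1 = growth at the plate median or of vehicle wells; lower values mean less growth of the strain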
Conditions: S. cerevisiae deletion strains, growth OD

Q: What does the source list for `Cc1nn(Cc2nnc(SCc3cccc(C(F)(F)F)c3)o2)c(C)c1Br`?
A: normalized growth (locus YAR019C, strain CDC15, stronger effect = lower value): 0.982; normalized growth (locus YBL105C, strain PKC1, stronger effect = lower value): 0.969; normalized growth (locus YBR135W, strain CKS1, stronger effect = lower value): 0.967; normalized growth (locus YBR136W, strain MEC1, stronger effect = lower value): 0.97; normalized growth (locus YBR160W, strain CDC28, stronger effect = lower value): 0.975; normalized growth (locus YDL017W, strain CDC7, stronger effect = lower value): 0.977; normalized growth (locus YDL028C, strain MPS1, stronger effect = lower value): 0.973; normalized growth (locus YDL101C, strain DUN1, stronger effect = lower value): 0.972; normalized growth (locus YDL108W, strain KIN28, stronger effect = lower value): 0.969; normalized growth (locus YDL132W, strain cdc53, stronger effect = lower value): 0.969; normalized growth (locus YDL214C, strain PRR2, stronger effect = lower value): 0.932; normalized growth (locus YDR052C, strain DBF4, stronger effect = lower value): 0.983; normalized growth (locus YDR054C, strain cdc34, stronger effect = lower value): 0.975; normalized growth (locus YDR226W, strain ADK1, stronger effect = lower value): 0.977; normalized growth (locus YDR477W, strain SNF1, stronger effect = lower value): 0.968; normalized growth (locus YER123W, strain YCK3, stronger effect = lower value): 0.921; normalized growth (locus YER133W, strain GLC7, stronger effect = lower value): 0.967; normalized growth (locus YFL009W, strain cdc4, stronger effect = lower value): 0.973; normalized growth (locus YFL029C, strain CAK1, stronger effect = lower value): 0.979; normalized growth (locus YFR003C, strain YPI1, stronger effect = lower value): 0.971; normalized growth (locus YFR019W, strain FAB1, stronger effect = lower value): 0.952; normalized growth (locus YFR028C, strain CDC14, stronger effect = lower value): 0.963; normalized growth (locus YGR040W, strain KSS1, stronger effect = lower value): 0.957; normalized growth (locus YGR052W, strain FMP48, stronger effect = lower value): 0.965; normalized growth (locus YGR092W, strain DBF2, stronger effect = lower value): 0.987; normalized growth (locus YHR030C, strain SLT2, stronger effect = lower value): 1.03; normalized growth (locus YHR079C, strain IRE1, stronger effect = lower value): 1; normalized growth (locus YHR082C, strain KSP1, stronger effect = lower value): 1; normalized growth (locus YHR205W, strain SCH9, stronger effect = lower value): 0.959; normalized growth (locus YIL147C, strain SLN1, stronger effect = lower value): 0.968; normalized growth (locus YJL095W, strain BCK1, stronger effect = lower value): 0.965; normalized growth (locus YJL128C, strain PBS2, stronger effect = lower value): 0.945; normalized growth (locus YJL157C, strain FAR1, stronger effect = lower value): 0.965; normalized growth (locus YJR016C, strain ILV3, stronger effect = lower value): 0.978; normalized growth (locus YJR066W, strain TOR1 (second series), stronger effect = lower value): 0.969; normalized growth (locus YJR066W, strain TOR1, stronger effect = lower value): 1.03; normalized growth (locus YKL048C, strain ELM1, stronger effect = lower value): 0.974; normalized growth (locus YKL067W, strain YNK1, stronger effect = lower value): 0.944; normalized growth (locus YKL101W, strain HSL1, stronger effect = lower value): 0.905; normalized growth (locus YKL193C, strain SDS22, stronger effect = lower value): 0.971; normalized growth (locus YKL203C, strain TOR2, stronger effect = lower value): 1.01; normalized growth (locus YLR113W, strain HOG1, stronger effect = lower value): 0.854 (active); normalized growth (locus YLR133W, strain CKI1, stronger effect = lower value): 0.935; normalized growth (locus YLR403W, strain SFP1, stronger effect = lower value): 0.949; normalized growth (locus YML070W, strain DAK1, stronger effect = lower value): 0.916; normalized growth (locus YMR001C, strain CDC5, stronger effect = lower value): 0.973; normalized growth (locus YMR205C, strain PFK2 (second series), stronger effect = lower value): 0.946; normalized growth (locus YMR277W, strain FCP1, stronger effect = lower value): 0.974; normalized growth (locus YNL006W, strain LST8, stronger effect = lower value): 0.971; normalized growth (locus YNL020C, strain ARK1, stronger effect = lower value): 0.942; normalized growth (locus YNL161W, strain CBK1, stronger effect = lower value): 0.969; normalized growth (locus YNL183C, strain NPR1, stronger effect = lower value): 0.99; normalized growth (locus YNL207W, strain RIO2, stronger effect = lower value): 0.975; normalized growth (locus YNL222W, strain SSU72, stronger effect = lower value): 0.97; normalized growth (locus YNL307C, strain MCK1 (second series), stronger effect = lower value): 0.956; normalized growth (locus YOL078W, strain AVO1, stronger effect = lower value): 0.967; normalized growth (locus YOL136C, strain PFK27, stronger effect = lower value): 0.881; normalized growth (locus YOR061W, strain CKA2, stronger effect = lower value): 0.952; normalized growth (locus YOR119C, strain RIO1, stronger effect = lower value): 1.02; normalized growth (locus YOR231W, strain MKK1, stronger effect = lower value): 0.91; normalized growth (locus YOR329C, strain SCD5, stronger effect = lower value): 0.978; normalized growth (locus YPL031C, strain PHO85, stronger effect = lower value): 0.961; normalized growth (locus YPL153C, strain RAD53, stronger effect = lower value): 0.972; normalized growth (locus YPL204W, strain HRR25, stronger effect = lower value): 0.932; normalized growth (locus YPL209C, strain IPL1, stronger effect = lower value): 0.982; normalized growth (locus YPL256C, strain CLN2, stronger effect = lower value): 0.965; normalized growth (locus YPR025C, strain CCL1, stronger effect = lower value): 0.974; normalized growth (locus YPR106W, strain ISR1, stronger effect = lower value): 0.975; normalized growth (locus YPR111W, strain DBF20, stronger effect = lower value): 0.947; normalized growth (strain NNK1, stronger effect = lower value): 0.961; normalized growth (strain TSCII, stronger effect = lower value): 0.972
